Out of some 84,000 compounds screened, about 95 (0.1%) were called active. This excerpt belongs to a sample that is enriched for actives. Unmarked numbers belong to inactive results. Rule as the data show it: active = inhibition above about 25% (passing the limit was not always enough); inactive = the rest.
These compounds were tested on BasE (2,3-dihydroxybenzoate-AMP ligase), Acinetobacter baumannii ATCC 17978 (assay: BasE siderophore enzyme inhibitors, primary screen, biochemical, Acinetobacter baumannii ATCC 17978, fluorescence polarization (AID 485350;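 also: 0% = negative plate control signal and 100% = positive plate control signal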)). Conditions: purified BasE, fluorescence polarization binding displacement; stronger effect = higher value; concentration not given here.

SMILES	inhibition [%]
CC(C)C(NC(=O)C1CCCCC1)C(=O)O (stereo unspecified)	3.11
CCc1ccc(CCC(=O)O)cc1	1.07
Cc1[nH]c2ccccc2c1C1=CCN(S(=O)(=O)c2cccc3nsnc23)CC1	-2.27
O=C(CC1SC(=Nc2ccccc2)NC1=O)NC1CC1 (stereo unspecified)	0.62
C=CCC(CC=C)(C(N)=O)c1ccccc1	2.87
N#Cc1cccc(OC(=O)c2ccccc2)c1	1.16
CCOC(=O)CC1=CSC(NC)N1c1c(C)cc(C)cc1C (stereo unspecified)	0.61
O=C(C1=Cc2sc3c(c2CS1)CCCC3)N1CCCC1	0.06
COc1ccc(CNC(=O)c2cc3c(C)nccc3[nH]c2=O)cc1	0.94
CCn1c2ccccc2c2nnc(SCC(=O)NCCc3ccc(OC)c(OC)c3)nc21	-1.45
CCOC(=O)c1c(C)[nH]c(C(=O)CN2C(=O)NC(CC)(c3ccc(F)cc3)C2=O)c1C (stereo unspecified)	-1.75
CC(Oc1coc(CN2CCN(Cc3ccccc3)CC2)cc1=O)c1ccccc1 (stereo unspecified)	-0.18
Cc1cc(Oc2ccc3c(c2)OCO3)nc2ccccc12	6.24
O=C(c1ccc(S(=O)(=O)N2CCOCC2)cc1)N1CCn2c1nc1ccccc12	-1.29
Cc1cc(C(=O)N/N=C/c2ccc(O)cc2)c2ccccc2n1	-0.11
CCOc1ccnc2sc(C(=O)c3cccnc3)c(N)c12	1.88
CCOC(=O)c1nn(-c2ccccc2)c(=O)cc1OCC	0.32
CCOC(=O)/C=C1\SCC(=O)N1Cc1cc(Cl)cc2c1OCOC2	-0.76
O=C1CSC(=Nc2ccccc2)N1S(=O)(=O)c1ccccc1	0.27
O=C(O)Cc1cc(=O)n(C2CCS(=O)(=O)C2)[nH]1 (stereo unspecified)	-0.2
O=C(O)Cc1ccc(C(F)(F)F)cc1	-1.44

SMILES	inhibition [%]
Cc1ccc(C2=NN(C(=O)CSc3nc(N)cc(N)n3)C(c3ccco3)C2)cc1 (stereo unspecified)	2.13
COC(=O)c1cccc(NS(=O)(=O)c2cccs2)c1	0.35
CCN(CC(=O)NCc1cccs1)C(=O)c1ccc2c(c1)SC1=NS(=O)(=O)CCN12	0.92
COc1ccc(O)c(C(=O)c2cnn(C(=O)c3ccc4c(=O)n5c(nc4c3)CCC5)c2)c1	-0.87
CN(C)S(=O)(=O)c1ccc(C(=O)Nc2ccccc2C(=O)NCc2ccc3c(c2)OCO3)cc1	-2.15
C=CCn1cc(/C=C(\C#N)C(=O)NC2CCCCC2)c2ccccc21	2.71
CC1(C)CC(=O)C=C(N2CCN(c3ccccc3F)CC2)C1	0.11
Cc1ccc(Cl)cc1NC(=O)CSc1nc2c(oc3ccccc32)c(=O)n1C1CCCC1	0.55
COc1cc(OC)c(C2Nc3c(C)cc(C)cc3-c3cc(C)nn32)cc1OC (stereo unspecified)	0.21
c1snnc1C12CC3CC(CC(C3)C1)C2	-2.21
Cc1cc(C)n2nc(SCc3nc4ccc(Cl)cc4n3CCO)nc2n1	-0.85
O=C(NCc1ccc(-c2nc3ccccc3o2)cc1)c1ccccc1Br	-0.19
O=C1CN(C(=O)CSC2=Nc3ccccc3CS2)c2ccccc2N1	-1.75
COc1cc2c(cc1OC)C(C)N(Cc1sc3ccccc3c1C)CC2 (stereo unspecified)	-2.07
COc1ccc(Cl)cc1NC(=O)CN1C(=O)CSC(C)C1=O (stereo unspecified)	0.33
COCCc1cc(C(F)(F)F)c2c(=O)n(C)c(=O)n(C)c2n1	-0.29
O=C(OCC(=O)N1CCCc2ccccc21)c1cc2ccccc2oc1=O	-0.7
CS(=O)c1nc(-c2cccs2)cc(-c2ccccc2)c1C#N (stereo unspecified)	-2.06
Cn1c(N)c(C(=O)NCc2ccccc2)c2nc3ccccc3nc21	-1.54
CCn1c(N2CCN(S(C)(=O)=O)CC2)nc2ccccc21	-0.64
C/C(N)=C(/C#N)C(=O)CSc1n[nH]c(C(C)C)n1	1.38

SMILES	inhibition [%]
NC(=O)C[n+]1cccc(C(N)=O)c1	-2.44
CC(c1ccccc1)N(C)CN1C(=O)c2ccccc2C1=O (stereo unspecified)	-0.8
CO/N=C(/C(=O)N[C@@H]1C(=O)N2C(C(=O)[O-])=C(C[N+]3(C)CCCC3)CS[C@H]12)c1csc(N)n1	-0.27
O=C(Oc1ccc2c3c(c(=O)oc2c1)CCC3)C1CCCCC1	2.18
Cc1ccc(CN2CCC(CNC(=O)Cn3c(=O)oc4ccccc43)CC2)cc1	3.44
CCCCn1c(SCc2nnc(-c3cccs3)o2)nc2cc(S(N)(=O)=O)ccc21	-3.81
O=C(NCC(c1ccco1)N1CCCCC1)c1ccc(S(=O)(=O)N2CCCC2)cc1 (stereo unspecified)	1.67
N#Cc1ccc(Cn2cc(Br)ccc2=O)cc1	0.99
CCOC(=O)c1cc(-c2ccc(S(=O)(=O)N(C)Cc3cnn(-c4ccccc4)c3)s2)on1	-0.03
O=C(CSc1nnc(Cc2csc(Nc3cccc(Cl)c3)n2)o1)c1ccc2c(c1)OCCO2	-0.63
Clc1ccc(/C=N/NCc2cn3ccsc3n2)cc1	0.12
O=S(=O)(NCCC1=CCCCC1)c1ccc(Cl)cc1	-0.06
Cc1cccc(C(CC(=O)NCc2cccs2)n2cccc2)c1 (stereo unspecified)	1.33
O=C(c1cc(-c2cccs2)on1)N1CCCC1	-0.81
N#CSc1ccc(N2CCCCC2)cc1	1.12
O=C1N(CNc2ccccc2)CCN1CNc1ccccc1	1.83
O=C(c1ccc2c(c1)C(=O)N(Cc1ccncc1)C2=O)N1CCN(S(=O)(=O)c2ccc(OC(F)(F)F)cc2)CC1	0.9
CC(=O)Nc1cccc(C(=O)OCC(=O)N2CCN(c3ccccc3)CC2)c1	0.21
Oc1ccc(N=Cc2cn(-c3ccccc3)nc2-c2ccco2)cc1	-0.83
